Data: PubChem BioAssay
Inconclusive results are not listed. The source made the active and inactive calls. Unless noted, the rule behind the calls is not given here.

How the values were obtained:
[1] = yeast TOR pathway RPL19A-GFP modulators, primary screen, cell-based, S. cerevisiae, multiplex flow cytometry (AID 1862; in the data active = percent of DMSO control GFP below about 86%;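 note: lower values mimic rapamycin by blocking the RPL19A rise seen in DMSO cells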); conditions: S. cerevisiae RPL19A-GFP strain, flow cytometry fluorescence, 3 h; at 10 µM; stronger effect = lower value
[2] = modulators of MEP2-GFP levels in yeast, primary screen, S. cerevisiae, multiplex flow cytometry (AID 1867;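 active = GFP response, as percent of the DMSO control, above the screen-wide mean plus 3 SD, about 139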;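 note: median GFP channel fluorescence of barcode-gated MEP2-GFP cells measured by flow cytometry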); conditions: S. cerevisiae MEP2-GFP strain, 3 h, at 10 µM, stronger effect = higher value
[3] = modulators of CIT2-GFP expression in yeast, primary screen, S. cerevisiae, GFP fusion, multiplex flow cytometry (AID 1870;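 active = percent response above a set limit, the screen-wide mean plus 3 SD, cut at about 130% in these data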;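 note: barcoded CIT2-GFP strain pooled with four other GFP strains with rapamycin as positive control; median GFP fluorescence per well over plate mean of DMSO wells so 100% = DMSO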); conditions: 3 h, at 10 µM, stronger effect = higher value
[4] = modulators of LAP4-GFP expression in yeast, primary screen, S. cerevisiae, multiplex flow cytometry (AID 1873;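 active = GFP signal, as percent of the solvent control, above the screen mean plus 3 SD, about 149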); conditions: 3 h, at 10 µM, stronger effect = higher value
[5] = modulators of AGP1-GFP expression in yeast TOR pathway, primary screen, cell-based, multiplex flow cytometry, S. cerevisiae (AID 1887;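 active = GFP signal above the screen-wide mean plus 3 SD, that is over about 124.5% of the solvent control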;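 note: AGP1-GFP fusion strain of S. cerevisiae within a five-strain barcoded multiplex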); conditions: 3 h, at 10 µM, stronger effect = higher value
[6] = inhibitors of CD8+ T cell-vesicle binding, pilot screen, LFA-1/ICAM-1 modulator project, MLPCN validation set, flow cytometry (AID 2523;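 active = response below a set limit, under 55% cells CD8-positive and vesicle-bound, and CD8 cells' 90th-percentile brightness under 279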;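 for vesicle binding response: mean PE anti-B7-1 fluorescence of CD8+ cells relative to row control; 100% = QL9-loaded vesicles with DMSO vehicle in the same plate row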); conditions: 2C mouse CD8+ T cells, at 7 µM, stronger effect = lower value; double positive events: measured here: CD8+/vesicle+ event percentage
[7] = biological target: Integrin beta-1 (Homo sapiens) + Integrin alpha-4 (Homo sapiens) (UniProt P13612+P05556); assay: inhibition of HUTS-21 binding to VLA-4, pilot screen, VLA-4 allosteric modulator project, U937 cells, HUTS-21 mAb, flow cytometry, validation set (AID 2674;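 active = inhibition above 50%, about 3 SD of the validation set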;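 note: antibody binding induced by the VLA-4 ligand LDV present at three times its Kd; 0% = LDV ligand with antibody and no compound and 100% = antibody without LDV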); conditions: HUTS-21 LIBS mAb binding, at 6.7 µM, stronger effect = higher value
[8] = superoxide lowering in aged yeast cells, pilot screen, validation compound set (AID 2706;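 active = superoxide response below 65% of plate, a cut near 3 SD across the whole screen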;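 note: yeast exposed to compound for one week at 30 degrees C before staining; 100% = mean of all compound wells on the same plate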); conditions: S. cerevisiae aging, superoxide DHE fluorescence; at 10 µM; stronger effect = lower value
[9] = biological target: Beta-adrenergic receptor kinase 1 (Homo sapiens) (UniProt P25098); assay: GRK2 binders displacing RNA aptamer, biochemical, validation, human GRK2, bead flow cytometry (AID 488806;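 active = aptamer binding inhibition above 30%, about 3 SD of noise from non-fluorescent compounds; inactive = inhibition at or below 30%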); conditions: bead-bound GRK2, FAM-aptamer displacement, at 10 µM, stronger effect = higher value
[10] = biological target: Beta-2 adrenergic receptor (Homo sapiens) (UniProt P07550); assay: beta2AR agonists driving receptor internalization, pilot screen, cell-based, FAP fluorogen, flow cytometry, validation set (AID 504459;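 active = percent response above 42, roughly 3 SD of non-fluorescent test compounds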;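 note: agonist-driven loss of surface beta2AR via internalization measured by FAP dye flow cytometry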); conditions: Am2.2-beta2AR cells, FAP surface receptor flow cytometry; at 10 µM; stronger effect = higher value
[11] = biological target: AP-2 complex subunit beta (Homo sapiens) (UniProt P63010); assay: inhibitors of arrestin peptide binding to AP2, pilot screen, biochemical, validation set, GST-AP2 beads, flow cytometry (AID 504541;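 active = inhibition above 54%, about 3 SD of non-fluorescent compounds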;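 note: AP2 carries R879A mutation and is captured from E. coli lysate; bead-bound FITC arrestin peptide fluorescence measuring arrestin peptide binding to AP2; 0% = DMSO wells and 100% = excess unlabeled arrestin peptide control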); conditions: FITC arrestin peptide, at 10 µM, stronger effect = higher value
[12] = yeast V-ATPase proton transport modulators, S. cerevisiae, pHLuorin, HTS validation (AID 504600; in the data active = response above about 15%;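 note: plate controls were DMSO for no effect and reference compound for full effect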); conditions: S. cerevisiae pHLuorin cytosolic pH, at 10 µM, stronger effect = higher value
[13] = system: anti-desmoglein-3 scFv antibody binding to human DSG3; assay: inhibitors of anti-DSG3 scFv binding to DSG3, pilot screen, biochemical, validation compound set, bead-based, flow cytometry (AID 588368;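 active = binding below the plate cutoff, the plate median minus 3 SD, with a reading above zero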;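 note: signal is the median channel fluorescence of bead-bound GFP antibody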); conditions: Protein G beads, DSG3-Fc, scFv-GFP binding, at 10 µM, stronger effect = lower value
[14] = system: Botulinum neurotoxin type F light chain protease (Clostridium botulinum); assay: Botulinum neurotoxin type F light chain protease inhibition, multiplex microsphere flow cytometry, validation set (AID 588459); conditions: multiplex microsphere protease substrate cleavage assay, at 10 µM, stronger effect = higher value
[15] = biological target: Botulinum neurotoxin type A (Clostridium botulinum) (UniProt P0DPI0); assay: BoNT/A light chain protease inhibitors, biochemical, multiplex microsphere flow cytometry, validation set (AID 588460); conditions: at 10 µM, stronger effect = higher value
[16] = biological target: Lethal factor (Bacillus anthracis) (UniProt P15917); assay: Lethal factor protease inhibitors, Bacillus anthracis, multiplex microsphere cleavage assay, validation set (AID 588461); conditions: flow cytometry, at 10 µM, stronger effect = higher value
[17] = inhibitors of fungal efflux pumps CDR1, CDR2, MDR1, pilot screen, validation compound set, multiplex, phenotypic (AID 588506;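 active = efflux inhibition above 0.42, the validation set average plus 4 SD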;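 note: Nile Red retained in cells so higher fluorescence means more efflux inhibition; 0 = negative control wells and 1 = enniatin B 25 µM full block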); conditions: S. cerevisiae pump-expressing triplex, Nile Red efflux flow cytometry; at 10 µM; stronger effect = higher value
[18] = biological target: ATP-binding cassette sub-family B member 6 (Homo sapiens) (UniProt Q9NP58); assay: ABCB6 transporter inhibitors, pilot screen, K562-ABCB6 cells, flow cytometry, validation set (AID 588550;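 active = inhibition above the screen-wide mean plus 3 SD, about 51%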;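 note: 0% = DMSO wells and 100% = benzethonium chloride 70 µM positive control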); conditions: K562-ABCB6 porphyrin accumulation, 1 h, at 10 µM, stronger effect = higher value
[19] = promoters of myeloid differentiation in arrested cells, primary screen, cell-based, GFP/MAC1 double positive, flow cytometry, validation set (AID 588685;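 active = differentiation response of at least 50%, scaled between solvent and reference control, from cells with both markers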;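 note: compound exposure lasts four days before antibody staining and flow analysis; 0% = DMSO wells and 100% = 5 µM fulvestrant positive control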); conditions: ER-HoxA9 marrow cells, stronger effect = higher value

Sequence of Beta-adrenergic receptor kinase 1 (Homo sapiens) (P25098 whole entry, looked up): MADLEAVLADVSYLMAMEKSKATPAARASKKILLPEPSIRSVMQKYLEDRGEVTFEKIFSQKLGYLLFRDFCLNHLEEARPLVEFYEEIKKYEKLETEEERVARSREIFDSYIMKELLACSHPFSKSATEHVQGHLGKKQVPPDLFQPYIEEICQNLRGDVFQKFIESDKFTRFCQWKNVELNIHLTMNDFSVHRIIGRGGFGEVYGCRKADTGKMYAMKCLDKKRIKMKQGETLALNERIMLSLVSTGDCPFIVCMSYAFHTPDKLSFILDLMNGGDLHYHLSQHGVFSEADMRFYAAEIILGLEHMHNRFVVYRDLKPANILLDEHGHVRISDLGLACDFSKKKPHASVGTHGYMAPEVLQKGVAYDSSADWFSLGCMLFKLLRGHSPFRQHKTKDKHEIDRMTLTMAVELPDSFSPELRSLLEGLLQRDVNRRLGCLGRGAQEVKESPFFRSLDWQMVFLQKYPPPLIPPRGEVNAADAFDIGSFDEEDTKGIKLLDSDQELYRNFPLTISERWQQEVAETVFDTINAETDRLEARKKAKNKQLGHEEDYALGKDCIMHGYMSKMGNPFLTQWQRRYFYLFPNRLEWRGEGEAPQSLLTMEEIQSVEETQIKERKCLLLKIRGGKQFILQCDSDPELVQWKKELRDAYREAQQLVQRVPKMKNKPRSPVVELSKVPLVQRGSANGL
Sequence of Beta-2 adrenergic receptor (Homo sapiens) (P07550 whole entry, looked up): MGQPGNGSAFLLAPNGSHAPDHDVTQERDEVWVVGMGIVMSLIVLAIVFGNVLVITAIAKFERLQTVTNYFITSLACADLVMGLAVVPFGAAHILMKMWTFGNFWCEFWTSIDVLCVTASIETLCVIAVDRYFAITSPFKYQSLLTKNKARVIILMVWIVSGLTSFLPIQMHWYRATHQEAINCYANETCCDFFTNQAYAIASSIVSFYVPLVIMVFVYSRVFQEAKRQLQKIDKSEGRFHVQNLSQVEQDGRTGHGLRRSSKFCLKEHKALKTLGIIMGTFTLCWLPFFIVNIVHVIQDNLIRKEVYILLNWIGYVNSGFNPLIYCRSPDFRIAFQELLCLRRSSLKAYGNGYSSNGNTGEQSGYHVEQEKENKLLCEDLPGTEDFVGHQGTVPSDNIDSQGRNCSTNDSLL
Sequence of Lethal factor (Bacillus anthracis) (P15917 whole entry, looked up): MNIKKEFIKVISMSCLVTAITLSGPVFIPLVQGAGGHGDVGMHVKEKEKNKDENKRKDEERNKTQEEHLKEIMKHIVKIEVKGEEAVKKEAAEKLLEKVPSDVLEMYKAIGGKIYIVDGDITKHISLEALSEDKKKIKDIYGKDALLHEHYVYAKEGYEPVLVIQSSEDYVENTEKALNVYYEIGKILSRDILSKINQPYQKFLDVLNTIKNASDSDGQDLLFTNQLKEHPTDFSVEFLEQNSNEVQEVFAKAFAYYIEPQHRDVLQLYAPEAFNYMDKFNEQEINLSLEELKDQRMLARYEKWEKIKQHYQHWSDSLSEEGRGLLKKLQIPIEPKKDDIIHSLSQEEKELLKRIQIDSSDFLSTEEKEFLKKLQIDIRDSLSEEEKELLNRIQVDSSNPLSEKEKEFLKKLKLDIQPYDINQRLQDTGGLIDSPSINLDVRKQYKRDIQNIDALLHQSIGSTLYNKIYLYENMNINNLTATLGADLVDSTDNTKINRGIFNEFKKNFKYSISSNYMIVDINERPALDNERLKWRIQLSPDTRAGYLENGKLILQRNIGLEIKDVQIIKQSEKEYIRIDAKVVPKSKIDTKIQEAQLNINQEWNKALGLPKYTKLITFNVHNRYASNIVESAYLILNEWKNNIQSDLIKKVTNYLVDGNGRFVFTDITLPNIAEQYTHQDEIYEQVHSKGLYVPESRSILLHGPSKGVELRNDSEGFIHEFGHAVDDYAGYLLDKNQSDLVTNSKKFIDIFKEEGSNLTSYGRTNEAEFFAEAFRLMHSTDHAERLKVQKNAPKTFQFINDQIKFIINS
Sequence of Integrin beta-1 (Homo sapiens) + Integrin alpha-4 (Homo sapiens) (P05556 whole entry, looked up): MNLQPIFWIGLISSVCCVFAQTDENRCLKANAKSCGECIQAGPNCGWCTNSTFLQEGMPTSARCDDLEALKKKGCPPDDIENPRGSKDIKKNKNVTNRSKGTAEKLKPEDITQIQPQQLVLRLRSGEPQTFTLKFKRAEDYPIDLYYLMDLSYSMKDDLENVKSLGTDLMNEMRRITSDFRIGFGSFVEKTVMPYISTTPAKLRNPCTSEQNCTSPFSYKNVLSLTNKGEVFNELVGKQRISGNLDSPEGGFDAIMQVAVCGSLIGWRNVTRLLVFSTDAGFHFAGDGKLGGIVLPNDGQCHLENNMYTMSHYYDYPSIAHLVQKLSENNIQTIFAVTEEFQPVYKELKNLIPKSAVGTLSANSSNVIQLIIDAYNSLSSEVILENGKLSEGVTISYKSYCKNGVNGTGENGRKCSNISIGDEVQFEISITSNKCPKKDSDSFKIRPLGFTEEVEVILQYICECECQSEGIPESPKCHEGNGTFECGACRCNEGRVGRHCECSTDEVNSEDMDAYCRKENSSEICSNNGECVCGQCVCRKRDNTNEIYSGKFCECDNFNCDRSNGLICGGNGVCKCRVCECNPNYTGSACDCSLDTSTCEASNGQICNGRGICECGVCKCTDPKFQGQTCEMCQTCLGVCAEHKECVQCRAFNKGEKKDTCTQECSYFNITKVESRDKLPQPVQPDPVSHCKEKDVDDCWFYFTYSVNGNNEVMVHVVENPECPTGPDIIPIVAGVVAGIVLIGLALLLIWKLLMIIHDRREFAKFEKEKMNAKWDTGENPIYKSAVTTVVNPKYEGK
Sequence of Integrin beta-1 (Homo sapiens) + Integrin alpha-4 (Homo sapiens) (P13612 whole entry, looked up): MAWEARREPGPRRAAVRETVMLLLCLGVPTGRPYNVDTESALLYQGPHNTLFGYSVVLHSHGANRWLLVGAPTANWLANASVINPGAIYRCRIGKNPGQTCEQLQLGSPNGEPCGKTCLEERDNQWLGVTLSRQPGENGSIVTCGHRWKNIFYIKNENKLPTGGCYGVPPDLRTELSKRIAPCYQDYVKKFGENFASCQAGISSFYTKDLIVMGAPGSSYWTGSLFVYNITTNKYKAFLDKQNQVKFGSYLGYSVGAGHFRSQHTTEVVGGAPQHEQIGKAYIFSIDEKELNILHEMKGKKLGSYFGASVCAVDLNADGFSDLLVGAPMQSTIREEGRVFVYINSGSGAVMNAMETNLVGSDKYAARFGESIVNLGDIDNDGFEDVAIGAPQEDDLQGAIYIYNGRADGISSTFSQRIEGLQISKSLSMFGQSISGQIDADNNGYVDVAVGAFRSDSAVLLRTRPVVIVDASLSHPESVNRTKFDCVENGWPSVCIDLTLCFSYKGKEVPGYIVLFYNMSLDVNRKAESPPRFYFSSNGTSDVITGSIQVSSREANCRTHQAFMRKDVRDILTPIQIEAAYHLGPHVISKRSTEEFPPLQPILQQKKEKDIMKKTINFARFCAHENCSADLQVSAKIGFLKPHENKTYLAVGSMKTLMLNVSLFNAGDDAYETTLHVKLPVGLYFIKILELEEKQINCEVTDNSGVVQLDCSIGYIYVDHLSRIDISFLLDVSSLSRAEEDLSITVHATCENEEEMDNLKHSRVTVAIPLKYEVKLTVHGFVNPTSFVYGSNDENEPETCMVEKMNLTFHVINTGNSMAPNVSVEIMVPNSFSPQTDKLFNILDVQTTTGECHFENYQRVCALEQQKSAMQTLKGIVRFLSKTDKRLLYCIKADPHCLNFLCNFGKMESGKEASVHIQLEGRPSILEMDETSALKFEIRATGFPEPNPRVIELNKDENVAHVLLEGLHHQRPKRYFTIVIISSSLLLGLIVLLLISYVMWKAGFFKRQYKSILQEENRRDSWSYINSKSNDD
Sequence of AP-2 complex subunit beta (Homo sapiens) (P63010 whole entry, looked up, one chain of several): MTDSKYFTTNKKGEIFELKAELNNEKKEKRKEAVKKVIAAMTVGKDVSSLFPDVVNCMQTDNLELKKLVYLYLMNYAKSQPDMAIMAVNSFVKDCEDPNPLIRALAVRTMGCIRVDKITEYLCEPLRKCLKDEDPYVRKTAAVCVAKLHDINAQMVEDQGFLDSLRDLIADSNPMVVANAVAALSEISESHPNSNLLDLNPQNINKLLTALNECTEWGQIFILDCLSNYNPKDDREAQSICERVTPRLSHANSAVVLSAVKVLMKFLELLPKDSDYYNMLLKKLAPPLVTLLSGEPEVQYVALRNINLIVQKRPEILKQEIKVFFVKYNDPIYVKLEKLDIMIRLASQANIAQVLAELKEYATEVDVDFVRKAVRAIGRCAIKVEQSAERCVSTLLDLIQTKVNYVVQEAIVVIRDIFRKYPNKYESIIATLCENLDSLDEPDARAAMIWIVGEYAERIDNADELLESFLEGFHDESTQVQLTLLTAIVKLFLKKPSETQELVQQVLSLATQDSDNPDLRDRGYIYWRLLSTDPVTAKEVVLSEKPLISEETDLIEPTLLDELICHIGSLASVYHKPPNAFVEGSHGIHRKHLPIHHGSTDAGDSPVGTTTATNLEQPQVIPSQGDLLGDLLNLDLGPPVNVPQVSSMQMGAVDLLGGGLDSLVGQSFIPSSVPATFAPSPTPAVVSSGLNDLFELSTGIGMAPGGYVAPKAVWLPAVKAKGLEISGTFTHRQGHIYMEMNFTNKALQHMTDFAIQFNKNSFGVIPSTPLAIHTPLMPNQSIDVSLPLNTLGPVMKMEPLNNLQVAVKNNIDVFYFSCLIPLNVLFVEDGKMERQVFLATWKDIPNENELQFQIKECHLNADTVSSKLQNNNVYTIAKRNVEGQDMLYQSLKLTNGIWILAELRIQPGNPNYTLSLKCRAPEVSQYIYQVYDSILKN

Row | SMILES | percent of DMSO control GFP [1] | GFP response vs DMSO [2] | percent response of DMSO control [3] | GFP response vs DMSO [4] | GFP response, % of DMSO [5] | double positive events [6] [%] | vesicle binding response [6] | inhibition [7] | superoxide response (% of plate) [8] | aptamer binding inhibition [9] | response [10] | inhibition [11] | response [12] | binding (% of control) [13] | inhibition [14] | inhibition [15] | inhibition [16] | efflux inhibition (fraction of control) [17] | inhibition [18] | differentiation response [19]
1 | C[C@H]1CCCC(=O)CCC/C=C/c2cc(O)cc(O)c2C(=O)O1 | 102% (inactive) | 104% (inactive) | 96% (inactive) | 96.5% (inactive) | 98.3% (inactive) | 57.4 | 138% (inactive) | -0.31% (inactive) | 102% (inactive) | 3% (inactive) | 2.24% (inactive) | -2.22% (inactive) | 0.54% (inactive) | 99% (inactive) | 5.6% (inactive) | 0.5% (inactive) | 0.4% (inactive) | -0.09 (inactive) | 3% (inactive) | -5.68% (inactive)
2 | Clc1ccc(C2NCCc3[nH]cnc32)cc1 (centres undefined) | 104% (inactive) | 98.3% (inactive) | 101% (inactive) | 92% (inactive) | 104% (inactive) | 60.8 | 244% (inactive) | -1.49% (inactive) | 94.4% (inactive) | -1% (inactive) | -11.3% (inactive) | -2.42% (inactive) | 0.96% (inactive) | 100% (inactive) | 1.1% (inactive) | 0.7% (inactive) | -5.5% (inactive) | -0.1 (inactive) | 1% (inactive) | -5.62% (inactive)
3 | O=S(=O)(c1ccc(F)cc1)N1CCCCC1c1cccnc1 (centres undefined) | 99% (inactive) | 102% (inactive) | 98.3% (inactive) | 112% (inactive) | 113% (inactive) | 62 | 202% (inactive) | -2.82% (inactive) | 99.7% (inactive) | -2% (inactive) | -9.47% (inactive) | -4.49% (inactive) | 2.55% (inactive) | 105% (inactive) | 0.1% (inactive) | 0.8% (inactive) | 3.2% (inactive) | 0.08 (inactive) | 3% (inactive) | -11.9% (inactive)
4 | OC(c1ccccc1)(c1ccccc1)C1CCNCC1 | 99.4% (inactive) | 110% (inactive) | 104% (inactive) | 85.3% (inactive) | 103% (inactive) | 73.3 | 322% (inactive) | -5.18% (inactive) | 94.6% (inactive) | 12% (inactive) | 6.3% (inactive) | 2.73% (inactive) | 10.3% (inactive) | 106% (inactive) | 4.1% (inactive) | 1.1% (inactive) | 4.1% (inactive) | 0.05 (inactive) | 12% (inactive) | 2.46% (inactive)
5 | C[C@]12CC[C@@H](O)C[C@@H]1CC[C@@H]1[C@@H]2CC[C@]2(C)C(=O)CC[C@@H]12 | 100% (inactive) | 99.7% (inactive) | 84.1% (inactive) | 147% (inactive) | 101% (inactive) | 62.8 | 118% (inactive) | -2.43% (inactive) | 75.3% (inactive) | 3% (inactive) | 20.4% (inactive) | -0.33% (inactive) | -2.85% (inactive) | 99% (inactive) | 2% (inactive) | -0.3% (inactive) | -2.4% (inactive) | -0.07 (inactive) | 0% (inactive) | -4.57% (inactive)
6 | C[C@H]1CCC[C@H](O)CCCCCc2cc(O)cc(O)c2C(=O)O1 | 104% (inactive) | 94.8% (inactive) | 106% (inactive) | 87.3% (inactive) | 105% (inactive) | 52.7 | 191% (inactive) | -7.7% (inactive) | 106% (inactive) | -4% (inactive) | – | -16.7% (inactive) | 3% (inactive) | 106% (inactive) | 0.3% (inactive) | -0.8% (inactive) | -4.3% (inactive) | -0.28 (inactive) | 9% (inactive) | -34.1% (inactive)
